Shown are actives, neighbours in structure and some others; about 5.3% of the full set was active somewhere.
IMPase cell inh: qHTS Assay for Identifying the Cell-Membrane Permeable IMPase Inhibitors; CHO-M1 cells, IP1 accumulation, HTRF TR-FRET ratio; inhibition (IP1 accumulation), % at 46.1 µM; 120,000 tested, under 10 active; AID 901, 2007; active means well fitted curve in the direction sought with a large enough effect in the signal ratio, not every such curve was filed as active; inconclusive means small, poorly fitted or top-dose-only effect, or a change in a side signal; inactive means no such curve, though single readings can be large or run the other way; the % refers to the signal ratio;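 further: cells stimulated with carbachol in lithium chloride buffer; plate controls were DMSO basal wells for no effect and reference inhibitor wells for full effect; higher means more IMPase inhibition seen as more IP1 and lower FRET ratio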
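In this qHTS, compounds (final up to 46 uM) act on CHO-M1 cells that are then activated through the M1 receptor with carbachol, in pH 7.4 buffer containing 50 mM LiCl, for 30 min. IP1 accumulation is quantified by the IP-One immunoassay.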
HPGD inh: qHTS Assay for Inhibitors of HPGD (15-Hydroxyprostaglandin Dehydrogenase); Potency, µM, for inactives: at the top dose activity change, negative = inhibition, hits mostly inhibitors; 150,000 compounds, 4.3% hits; purified HPGD, NADH fluorescence kinetic, PGE2 substrate; active means well fitted inhibition curve with a large enough effect, not every such curve was filed as active; inconclusive means small, poorly fitted or top-dose-only effect, or another doubt; inactive means no such curve, though single readings can be large or run the other way; further: potency means the concentration at half of the fitted maximal effect
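20 nM HPGD preincubated 15 min at room temperature with compound in 50 mM Tris-HCl pH 8, 0.01% Tween 20. Started with 1 mM NAD+ and 30 uM prostaglandin E2; NADH fluorescence (360/450 nm) read 5 times over 30-s intervals, last minus first.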
IMPase Li cell: qHTS Assay for Identifying the Cell-Membrane Permeable IMPase Inhibitors: Potentiation with Lithium | Potency, µM (doses to about 59.4 µM), inactives show top-dose activity, negative = IMPase inhibition, hits mostly inhibitors | 210,000 compounds, 0.35% hits | CHO-M1 cells, IP1 TR-FRET (IP-One), carbachol + lithium;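 further: IP1 builds up when IMPase is blocked and the TR-FRET signal falls; potency means the concentration at half of the fitted maximal effect; plate controls were basal vehicle for no effect and high inhibitor control for full effect; nearly all actives have a fitted effect of over 50% in size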
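Concentration–response in CHO-M1 cells, lithium-potentiated; 30 min at 37C. IP1 detected by competitive TR-FRET after 10 min lysis at RT. Hill-fitted AC50.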
15-hLO-2 inh: qHTS Assay for Inhibitors of 15-hLO-2 (15-human lipoxygenase 2). AID 881, 2007. 110,000 compounds, 0.56% hits. purified 15hLO-2, xylenol orange hydroperoxide absorbance. Polyunsaturated fatty acid lipoxygenase ALOX15B (Homo sapiens), O15296. Potency, µM (series often up to 57.1 µM), without a hit: at the highest dose activity change, negative = inhibition, usual class: inhibitors; further: potency means the concentration at half of the fitted maximal effect; nearly all actives have a fitted effect of over 60% in size
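Purified human 15hLO-2 (50 nM) preincubated 15 min with compound, then 45 uM arachidonic acid for 90 min at RT in 25 mM Hepes pH 7.5, 0.01% Triton X-100. Hydroperoxide detected by Fe-xylenol orange; 573/405 nm absorbance ratio.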
12-hLO inh: qHTS Assay for Inhibitors of 12-hLO (12-human lipoxygenase); Polyunsaturated fatty acid lipoxygenase ALOX12 (Homo sapiens), P18054; purified 12-hLO, xylenol orange hydroperoxide absorbance; Potency, µM (highest dose often 57.1 µM), for inactives: top-dose activity change, negative = inhibition, most hits filed as inhibitors; 150,000 compounds, 0.12% hits; further: potency means the concentration at half of the fitted maximal effect; nearly all actives have a fitted effect of over 55% in size
Target sequence (P18054 whole entry, looked up): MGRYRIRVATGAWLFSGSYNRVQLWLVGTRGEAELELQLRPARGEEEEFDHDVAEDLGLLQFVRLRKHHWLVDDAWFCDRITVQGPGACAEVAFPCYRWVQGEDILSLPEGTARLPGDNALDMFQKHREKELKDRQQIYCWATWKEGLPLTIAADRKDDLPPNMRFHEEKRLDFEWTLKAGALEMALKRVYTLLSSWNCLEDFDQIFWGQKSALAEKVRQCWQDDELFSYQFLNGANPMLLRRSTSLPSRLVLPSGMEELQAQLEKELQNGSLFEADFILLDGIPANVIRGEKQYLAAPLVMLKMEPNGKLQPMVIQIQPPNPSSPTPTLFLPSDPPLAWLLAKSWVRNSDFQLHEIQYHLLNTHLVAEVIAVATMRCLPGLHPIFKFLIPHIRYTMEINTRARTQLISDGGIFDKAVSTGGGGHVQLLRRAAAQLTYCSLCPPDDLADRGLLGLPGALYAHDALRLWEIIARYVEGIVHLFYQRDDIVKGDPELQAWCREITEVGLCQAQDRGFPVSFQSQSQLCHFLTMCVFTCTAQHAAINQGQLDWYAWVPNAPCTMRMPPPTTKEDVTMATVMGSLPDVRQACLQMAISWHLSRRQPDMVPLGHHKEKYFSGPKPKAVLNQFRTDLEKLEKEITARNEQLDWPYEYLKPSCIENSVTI
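Hydroperoxide formation by human 12-lipoxygenase from 40 uM arachidonic acid was followed colorimetrically via ferric-xylenol orange complex, using the 573/405 nm absorbance ratio. Enzyme concentration was 150 nM, with 30 min reaction at room temperature.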
PNC assembly inh: High Content Assay for Compounds that inhibit the Assembly of the Perinucleolar Compartment; AID 2417, 2010; 140,000 compounds, 3.1% hits; activity change (PNC), negative = inhibition, % at 10 µM; PC3M PTB-GFP, PNC prevalence imaging, 16 h; active compounds read low;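 active means readout at or below -70, meaning at least 70% loss of cells showing the perinucleolar compartment, a nuclear body marking cancer cells; inconclusive means readout between -30 and a set limit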;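 further: plate controls were DMSO wells for no effect and camptothecin positive control wells for full effect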
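PC3M cells stably expressing PTB-GFP, 750–1000 cells/well, treated 16 h at 37 °C with compound (23 nl of library stock), in duplicate. After paraformaldehyde fixation and Hoechst stain, imaged at 20x; PNC prevalence scored by image analysis.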
Active calls of the source: *; ? = inconclusive; . = no result shown; ! = not confirmed by another sample; [ ] = remark or other dose. Unless noted, the call rests on the fitted dose curve; in most records, active means well fitted curve in the direction sought with a large enough effect; inconclusive means small, poorly fitted or top-dose-only effect, or another doubt; inactive means no such curve, though single readings can be large; an effect the other way counts as inactive or inconclusive. Unless noted, on the % scale 0 is the no-effect control and ±100 the full control effect.

SMILES	IMPase cell inh	HPGD inh	IMPase Li cell	15-hLO-2 inh	12-hLO inh	PNC assembly inh
S=c1nc(C2CCCCC2)[nH][nH]1	8	14µM*	-5%	?	3%	?
N#CCCN(Cc1cccnc1)C(=O)c1sc2cc(F)ccc2c1Cl	.	7.1µM*	-14%	.	-1%	-6
C=CCn1c(SCC(=O)N2CCN(c3ccccc3)CC2)nnc1-c1ccco1	4	-5%	4%[38.3 µM]	1%	3%	?
COCCCNc1oc(COc2ccc(Cl)cc2Cl)nc1C#N	5	28µM*	4%[38.3 µM]	-5%	-17%	?
COCCNC(=O)COC(=O)c1nsc(Cl)c1Cl	1	-10%	-7%[38.3 µM]	-2%	7%	-109*
CC(C(=O)O)N1C(=O)/C(=C/C=C/c2ccco2)SC1=S (configuration not stated)	-10	16µM*	-4%[38.3 µM]	-13%	-22%	-29
CC(Sc1ncc(C#N)c(N)n1)C(=O)Nc1ccccc1 (configuration not stated)	10	-2%	1%	1%	4%	-112*
O=C(O)C1CC(=O)N(c2ccc(OCc3ccc(Cl)cc3Cl)cc2)C1 (configuration not stated)	1	14µM*	20%[38.3 µM]	-14%	-2%	-18
COc1ccccc1NS(=O)(=O)c1cccc(C(=O)N/N=C2\CC(=O)CC(C)(C)C2)c1	-6	-20%	1%	.	1%	8
CCN(CC)S(=O)(=O)c1ccc2oc(C(=O)NC3CCCc4ccccc43)c(C)c2c1 (configuration not stated)	-2	-18%	25%[38.3 µM]	7%	-2%	9
CCCC[C@@H]1C[C@H]1C(NC(=O)c1cccs1)c1ccccc1C(F)(F)F (some centres not stated)	.	?	-2%	12%	0%	.
COc1ccc(C(=O)N2CCN(C3CCN(Cc4ccccc4)CC3)CC2)cc1OC	1	4%	39%[38.3 µM]	-10%	-2%	5
CCCNC(=S)Nc1ccc(Cl)cc1Cl	.	-16%	2%	.	-1%	-28
COc1ccc(N(CC(=O)NCc2ccccc2C)S(=O)(=O)c2ccccc2[N+](=O)[O-])c(OC)c1	.	.	15%	.	.	.
O=C(N/N=C/c1c(O)ccc2ccccc12)c1cccc(C(F)(F)F)c1	.	?	3%	.	?	-93*
COc1cc([N+](=O)[O-])ccc1NC(=O)NCc1ccco1	.	.	-2%	.	.	.
Nc1nnc(CC(c2ccccc2)c2ccccc2)s1	0	22µM*	2%[38.3 µM]	0%	-2%	?
CN=C1S/C(=C\c2cc(C)n(-c3ccccc3F)c2C)C(=O)N1C	18	22µM*	26%	-17%	-5%	22
COC(=O)COc1ccc(S(=O)(=O)NCc2ccco2)cc1Cl	-2	-8%	17%[38.3 µM]	-2%	5%	-103*
Cc1cc(-c2ccccc2)n(-c2ccc(C(N)=O)cc2)n1	-3	32µM*	8%	.	-5%	-17
CC(O)CN(Cc1cccc(Cl)c1)CC(C)O (configuration not stated)	6	-9%	4%[38.3 µM]	-4%	-3%	24
CCN1CCN(C(=O)c2cc(-c3cccnc3)nc3ccc(Br)cc23)CC1	-16	-24%	13µM*	11%	1%	-107*
Cc1ccsc1/C=N/NS(=O)(=O)c1ccc([N+](=O)[O-])cc1	.	1%	1%	.	-1%	-2
O=C(c1ccc(Cl)c(F)c1F)N1CCCC1	-3	20µM*	8%[38.3 µM]	2%	7%	-8
CCn1c(O)c(C=Nc2ccccc2)oc1=S	-2	16µM*	9%[38.3 µM]	-29%	0%	-94*
SMILES	IMPase cell inh	HPGD inh	IMPase Li cell	15-hLO-2 inh	12-hLO inh	PNC assembly inh
CCC(=O)/C=C/C1C(C)=CCCC1(C)C (configuration not stated)	.	-7%	-6%	0%	-2%	.
O=[N+]([O-])c1ccc(N/N=C2/CCCCC2c2ccccn2)cc1 (configuration not stated)	8	-14%	16%	.	?	-28
COc1ccc(-c2noc(CCC(=O)Nc3nc4ccccc4s3)n2)cc1	-14	-7%	?	-3%	7%	-25
O=C(N/N=C(\c1ccccc1)c1cccnc1)C(O)(c1ccccc1)c1ccccc1	0	-7%	13%[38.3 µM]	5%	-2%	-92*
CC1(C)Cc2c(sc(NC(=O)C3CC(Cl)=CCC3C(=O)O)c2C#N)CO1 (configuration not stated)	.	.	-2%	.	.	.
CC(=O)Nc1ccc(S(=O)(=O)N(CCCN2CCOCC2)Cc2cccs2)cc1	.	.	-10%	.	.	.
CC(=O)N1C(=O)C2(C(C#N)=C(N)Oc3cc(C)oc(=O)c32)c2ccccc21 (configuration not stated)	15	2%	20%[38.3 µM]	0%	-3%	-115*
Cc1[nH]n(-c2ccccc2)c(=S)c1C=NCCCN=Cc1c(C)[nH]n(-c2ccccc2)c1=S	.	28µM*	3%	.	?	?
CCC(=O)CCC(=O)c1ccc2ccccc2c1	.	-26%	-1%	.	3%	?
O=C(Cc1ccc(Cl)cc1Cl)Nc1cccc(S(=O)(=O)Nc2ccccc2F)c1	.	3.5µM*	13%	.	-4%	28
NC(=O)CS(=O)C[C@H](N)C(=O)O (some centres not stated)	.	-4%	2%	20%[11.4 µM]	0%[11.4 µM]	.
COc1ccnc(Oc2ccc(F)cc2)c1C(=O)N/C=N/OCc1ccccc1	.	.	13%	.	.	.
COc1ccc(C(=O)CCN2CCCCCC2)cc1	0	-16%	1%[38.3 µM]	-23%	-2%	10
COC(=O)[C@@]1(Cc2ccc(F)cc2)[C@H]2c3cc(C(=O)N4CCCC4)n(Cc4ccc(C)o4)c3C[C@H]2CN1C(=O)c1ccccc1	.	22µM*	8%	?	-5%	.
CC(=O)Nc1cccc(-c2nnc(SCC(=O)n3c4c(c5ccccc53)CCCC4)n2C)c1	5	-12%	23%[38.3 µM]	-4%	-3%	-21
COc1ccc2nc(Nc3sc4c(c3C(N)=O)CCCC4)sc2c1	-9	16µM*	1%	.	?	-9
CCOC(=O)c1sc(NC(=O)COC(=O)Cn2cnc3ccccc32)c(C(=O)OCC)c1C	7	-2%	23%	.	0%	-97*
CCOC(=O)C1=C(c2ccccc2)NC(=S)NC1c1cccc([N+](=O)[O-])c1 (configuration not stated)	-4	.	.	.	-17%	-20
COC(=O)c1ccccc1NC(=O)C1CCCN(S(=O)(=O)c2ccccc2)C1 (configuration not stated)	11	-10%	18%[38.3 µM]	-3%	-8%	?
O=C(CCn1nc(-c2ccccc2)c2ccccc2c1=O)NCC1CCCO1 (configuration not stated)	-1	28µM*	-1%[38.3 µM]	-10%	2%	5
Cc1ccc(C)c(NC(=S)NNC(=O)c2csc(C)c2C)c1	.	-6%	0%	.	0%	?

Bioassay records: PubChem, National Center for Advancing Translational Sciences (NCATS)
